D2 PAM-1: positive allosteric modulators of human D2 dopamine receptor; P14416; DiscoveRx D2 beta-arrestin cells, luminescence, 90 min; 100% = 57 uM dopamine signal; potentiation, % (test concentration not listed); actives 0.23% (n = 360,000); AID 624464; in the data active = potentiation above about 50%
Target sequence (P14416 whole entry, looked up): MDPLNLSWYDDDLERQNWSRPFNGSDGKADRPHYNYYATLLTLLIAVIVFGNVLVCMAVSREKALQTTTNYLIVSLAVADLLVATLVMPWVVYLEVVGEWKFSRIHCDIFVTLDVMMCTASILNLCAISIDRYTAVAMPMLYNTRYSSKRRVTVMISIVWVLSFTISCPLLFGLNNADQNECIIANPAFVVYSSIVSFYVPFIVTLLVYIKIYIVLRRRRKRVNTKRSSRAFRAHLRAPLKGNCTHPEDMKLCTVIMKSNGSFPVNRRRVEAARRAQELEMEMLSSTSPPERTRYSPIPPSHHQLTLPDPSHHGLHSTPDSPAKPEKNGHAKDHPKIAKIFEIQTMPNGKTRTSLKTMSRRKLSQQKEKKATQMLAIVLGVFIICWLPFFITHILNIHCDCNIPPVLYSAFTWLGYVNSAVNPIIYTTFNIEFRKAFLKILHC
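PathHunter beta-arrestin assay in DiscoveRx D2 cells. Compounds were added with an EC20 of dopamine (50 nM final) for 90 min at 37 deg C. Luminescence was read 1 h after detection reagent, with 57 uM dopamine as the EC100 control.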
D2 PAM-2: D2 dopamine receptor (human) potentiation; HEK293 T-REx D2, calcium flux, EC20 dopamine potentiation; potentiation, % at 10 µM; AID 485347; actives 0.34% (n = 340,000); P14416;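 active = potentiation over 3 SD above the plate norm, cut at about 30% in these data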; also: 0% is about no effect
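Tetracycline-induced HEK293 T-REx cells force-coupled to calcium signalling expressed D2; compounds were pin-added after a 10 s baseline, read kinetically 180 s, then an EC20 dopamine challenge followed with a further 180 s calcium read.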
D2 ag-1: activates the human D2 dopamine receptor | actives 0.084% (n = 360,000) | activation, % (no concentration beside the values) | DiscoveRx PathHunter D2 beta-arrestin, luminescence, 90 min; 100% = 57 uM dopamine signal; in the data active = activation above about 40%
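DiscoveRx PathHunter D2 beta-arrestin cells (2,100/well) attached overnight, then compound-stimulated 90 min at 37 C in HBSS/10 mM HEPES/0.1% Tween-20 buffer; beta-galactosidase complementation read by luminescence after 1 h at ambient temperature. Dopamine 57 uM final (EC100) as control.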
D2 antagonist: antagonists of human D2 dopamine receptor; P14416; HEK293 TREx D2 cells, calcium flux, dopamine EC80; inhibition, % at 10 µM; actives 2% (n = 340,000); AID 485344; in the data active = inhibition above about 30%; inactive = below that, where a call was filed; also: 0% is about no effect
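Calcium mobilization kinetics were recorded at 1 s intervals in tetracycline-induced HEK293 T-REx D2 cells, first for 180 s after compound addition and then 180 s after EC80 dopamine.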
D2 ag-2: agonists of human D2 dopamine receptor; activation, % at 2 µM; actives 0.53% (n = 340,000); AID 485358; P14416; HEK293 T-REx D2 cells, calcium flux agonist mode;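 active = activation over 3 SD above normal in the single-dose calcium agonist read, cut at about 30% in these data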; also: 0% is about no effect
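HEK293 Trex D2 cells, tetracycline-induced, o/n 30 C 5% CO2; no-wash Ca dye, RT 30–90 min; 10-cycle baseline, 23 nl cpd added, kinetic Ca read 180 s; agonist hits = positive Ca response.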
* marks the source's active call; other numbers are inactive results; · = not tested or not shown. In the library only some 2.4% were active in any assay of this set; here they are far more common.

SMILES | D2 PAM-1 | D2 PAM-2 | D2 ag-1 | D2 antagonist | D2 ag-2
Cc1oc(-c2cccc(Cl)c2)nc1CSc1nnc(C)n2c1cc1occc12 | · | -3.5 | · | · | 0.5
Oc1ccc(/C=N/N2CCCCC2)cc1O | -10.8 | -3.1 | 43.5* | · | ·
O=C(CNS(=O)(=O)c1ccccc1)OCC(=O)c1cccc([N+](=O)[O-])c1 | -30.9 | 0.8 | -17.0 | 11.4 | 0.5
O=C(CN1CCC2(CC1)OCCO2)c1ccc2cc[nH]c2c1 | -8.9 | 2.3 | -2.0 | -5.2 | 1.9
O=C(O)C[C@@H]1C(=O)O[C@@H]2C(COC(=O)c3cc(O)c(O)c(O)c3)O[C@@H](OC(=O)c3cc(O)c(O)c(O)c3)[C@@H](OC(=O)c3cc(O)c(O)c4c3[C@H]1[C@H](O)C(=O)O4)[C@H]2OC(=O)c1cc(O)c(O)c(O)c1 (stereo partly specified) | · | -12.6 | · | -12.0 | -0.3
Cc1cc(C)cc(C(=O)NCCC(=O)N2CCC3(CC2)NCCc2[nH]cnc23)c1 | -9.9 | 14.7 | 1.8 | -7.7 | -1.0
COc1ccc(C2c3c(-c4ccccc4)n[nH]c3C(=O)N2c2ccc(C(=O)O)cc2)c(OC)c1 (stereo unspecified) | · | 1.9 | · | · | 0.6
Cc1[nH]c2ccccc2c1C1C(c2ccccc2)=NN=C(C(C)C)N1O (stereo unspecified) | 11.9 | 30.9* | 0.9 | 6.1 | 0.4
COc1cccc(/C=N/N2C(=O)CSC2=S)c1O | -2.1 | -1.9 | 4.9 | 10.3 | -0.2
COc1ccc(CNC(=O)CCNS(=O)(=O)c2cc(Br)cnc2N)cc1 | -5.4 | 45.7* | -2.5 | -5.2 | 0.0
CCOc1ccc(NC(=O)CCC(=O)NNS(=O)(=O)c2ccccc2[N+](=O)[O-])cc1 | -0.7 | 3.6 | 2.9 | 11.2 | 105.2*
COc1ccc(-c2[nH]nc3oc(=O)cc(C)c23)cc1 | -6.9 | 27.8 | -2.4 | 33.4* | 0.1
O=C(NCCCN1CCCC1=O)Nc1ccc([N+](=O)[O-])cc1 | -5.3 | 7.7 | -19.5 | 34.8* | -0.1
N/C(Cc1ccc([N+](=O)[O-])cc1)=N\OC(=O)c1ccccc1Br | 121.7* | -11.3 | 41.1* | 2.8 | 0.5
Cc1cccc(NC(=O)CN(C)CC(=O)NC(c2ccccc2)c2ccccc2)c1C | -16.5 | -4.6 | -0.1 | 32.7* | -0.7
CCN1C(=O)C(CC(=O)Nc2ccc(Cl)cc2)N(NC(=O)c2ccncc2)C1=S (stereo unspecified) | -13.4 | -8.6 | -6.9 | 31.1* | 0.0
COc1ccc(O)c(CN2CCCC(N3CCN(c4ccccc4OC)CC3)C2)c1 (stereo unspecified) | -24.4 | -11.4 | 5.6 | 0.8 | 0.2
CSc1cccc(NC(=S)N(CCCN2CCCC(C)C2)Cc2cccs2)c1 (stereo unspecified) | -38.6 | -17.1 | -4.9 | 45.6* | 0.3
Cc1ccc(-c2ccc(CCC(=O)O)n2NC(N)=S)cc1 | -20.3 | 3.8 | 0.2 | -8.1 | 2.4
COc1cccc(-n2c(-c3ccco3)nc3nc4ccccc4nc32)c1 | -2.2 | -12.7 | -2.7 | 4.4 | 0.3
CCN1CCCC1CNC(=O)c1cc2c(OC)cccc2[nH]1 (stereo unspecified) | -24.4 | · | -2.7 | · | ·
CCOc1ccc2[nH]c(=O)c(CN(CCO)C(c3nnnn3C3CCCCC3)C(C)C)cc2c1 (stereo unspecified) | 8.8 | -5.2 | 2.4 | 34.8* | 0.3
O=C(c1ccco1)N1CCN=C1SCc1ccccc1Cl | -6.6 | -3.4 | -0.9 | -30.4 | 0.6
COc1cc(NC(=O)C2CCN(S(=O)(=O)c3c(C)noc3/C=C/c3ccccc3F)CC2)cc(OC)c1OC | · | 0.7 | · | · | -0.2
CN1CCCC(CC2Oc3ccccc3Sc3ccccc32)C1 (stereo unspecified) | -17.4 | -33.2 | -6.0 | 95.7* | 2.8
SMILES | D2 PAM-1 | D2 PAM-2 | D2 ag-1 | D2 antagonist | D2 ag-2
COc1cccc(NC(=O)Cn2c(=O)n(C)c(=O)c3sc4c(c32)COC(C)(C)C4)c1 | -5.0 | -11.4 | -0.8 | 42.9* | 0.2
COc1ccc(OC)c(NC(=O)CCN2CCN(C)CC2)c1 | -0.2 | -2.6 | 4.4 | 3.9 | 0.8
CCOC(=O)C(C)n1cnc2c(nnn2-c2ccccc2)c1=O (stereo unspecified) | -2.7 | -1.9 | -2.0 | -18.7 | -0.2
CCn1c(SCC(=O)NCc2ccc3c(c2)OCO3)nnc1-c1c[nH]c2ccccc12 | -9.5 | 34.3* | 0.6 | 0.3 | -0.6
CCS(=O)(=O)N1Cc2ccccc2CC1C(=O)Nc1cccc(OC)c1 (stereo unspecified) | -1.6 | 0.5 | -2.1 | 34.4* | -0.5
Cc1cc2nnc(SCC(=O)N3C(C)CCCC3C)n2c(N)n1 (stereo unspecified) | -0.7 | 36.5* | -2.4 | 30.4* | 0.9
COc1cc(NC(=O)CN(C)S(=O)(=O)c2ccc3c(c2)CCCC(=O)N3)cc(OC)c1OC | · | -7.9 | · | · | 0.4
CC(C)NC(=O)C1(S(=O)(=O)c2ccccc2)CC=CC1 | -3.8 | 4.6 | 0.9 | -3.2 | -0.2
O=S(=O)(/N=C(\c1ccccc1)N1CCOCC1)c1cccs1 | 0.6 | -6.5 | 0.2 | -4.9 | 0.1
Cc1ccc(CN2CCC(C(=O)NCCC(C)C)CC2)o1 | -30.0 | -3.9 | -2.0 | 30.1* | 0.1
Cc1noc(C)c1CSc1nc2ccccc2n1CCc1ccccc1 | -9.5 | 35.5* | -1.6 | -13.0 | -1.0
CCCCCCNC(=O)O[C@H]1Cn2c(=O)ccc(=O)n2[C@@H]2CN(S(=O)(=O)c3ccc(C)cc3)C[C@]12O | -2.8 | · | -4.0 | · | ·
COc1ccccc1N1CCN(C(=S)Nc2ccccc2)CC1 | -12.4 | -5.2 | 4.8 | 47.2* | 0.3
COc1cc(C(=O)NCC(=O)N/N=C(\C)Cc2ccccc2)cc(OC)c1OC | -8.3 | 36.9* | 2.0 | -7.9 | 0.0
Cc1ccccc1-c1cc(C(=O)NCc2ccc3c(c2)OCO3)n(CC2CC(c3cccnc3)=NO2)n1 (stereo unspecified) | -17.7 | 6.0 | 1.5 | 82.9* | -1.9
COc1ccc2ccc(=O)oc2c1CC(=O)C(C)C | -16.4 | · | -2.1 | · | ·
CN(C)S(=O)(=O)c1cccc(C(=O)NCc2ccco2)c1 | -14.8 | 2.8 | 0.0 | -15.3 | 0.2
CN(C)CCNC(=O)C(=O)c1c(-c2ccccc2)cc2ccccn12 | -15.9 | 4.5 | -1.2 | 10.0 | 0.0
CNCCCCOc1ccccc1-c1ccccc1 | -36.7 | -30.8 | -2.1 | -16.3 | 0.9
O=C(NNC(=O)c1cc2ccccc2o1)c1ccc(F)cc1 | -15.1 | -3.5 | -2.2 | 8.0 | -1.3
Cn1c(CS(=O)Cc2c(Cl)cccc2Cl)nnc1SCc1ccc(Cl)cc1 (stereo unspecified) | -9.6 | 11.1 | 0.1 | 31.0* | -1.3
O=C(N1CCCCC1)N1CCN(S(=O)(=O)c2ccccc2)CC1 | -12.8 | 70.0* | 0.9 | 8.2 | 0.5
COc1cc([N+](=O)[O-])ccc1NC(=O)COC(=O)c1c[nH]c(=O)[nH]c1=O | -2.2 | · | 0.0 | · | ·
O=C(O)CCc1ccc(-c2ccc(Cl)cc2)n1CC(=O)Nc1ccccc1 | -4.9 | 35.6* | -1.2 | -8.6 | -2.0
